Whole data set: some 33,000 sequences, median “E-score (-0.5 to 0.5)” near -0.043, cut for the highest 2% near 0.37. The sample holds the highest values, similar sequences and a random draw of the others, so the mix is not that of the screen.

This assay has as its target T1, Upc2 (UniProt Q12151).
T1 sequence: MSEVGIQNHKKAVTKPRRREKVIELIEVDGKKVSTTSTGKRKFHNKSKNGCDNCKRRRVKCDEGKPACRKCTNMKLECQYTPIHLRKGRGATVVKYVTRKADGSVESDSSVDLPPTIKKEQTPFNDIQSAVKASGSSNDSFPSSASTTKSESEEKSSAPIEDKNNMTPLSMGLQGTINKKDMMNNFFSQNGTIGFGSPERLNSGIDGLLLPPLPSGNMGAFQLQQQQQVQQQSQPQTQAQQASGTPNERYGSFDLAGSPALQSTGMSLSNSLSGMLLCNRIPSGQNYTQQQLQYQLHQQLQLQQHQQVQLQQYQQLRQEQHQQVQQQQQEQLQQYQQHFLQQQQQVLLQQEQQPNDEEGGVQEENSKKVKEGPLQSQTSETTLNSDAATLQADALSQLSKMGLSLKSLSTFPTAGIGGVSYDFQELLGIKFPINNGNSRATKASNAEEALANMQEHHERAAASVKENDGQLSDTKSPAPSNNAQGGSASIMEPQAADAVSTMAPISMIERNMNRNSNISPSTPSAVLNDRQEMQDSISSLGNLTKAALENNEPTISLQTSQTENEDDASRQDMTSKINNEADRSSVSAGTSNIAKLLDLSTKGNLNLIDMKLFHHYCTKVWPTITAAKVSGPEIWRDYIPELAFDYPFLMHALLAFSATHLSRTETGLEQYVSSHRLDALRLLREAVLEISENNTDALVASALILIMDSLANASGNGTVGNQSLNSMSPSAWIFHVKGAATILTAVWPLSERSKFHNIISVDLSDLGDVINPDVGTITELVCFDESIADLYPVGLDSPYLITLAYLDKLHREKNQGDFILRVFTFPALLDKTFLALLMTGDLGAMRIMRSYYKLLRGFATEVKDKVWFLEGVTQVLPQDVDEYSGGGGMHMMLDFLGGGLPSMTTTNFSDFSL
Nature of the assay: PBM E-score (8-mer binding enrichment) (E-score (-0.5 to 0.5)); higher = stronger / more preferred TF binding. The conditions noted are these: protein concentration: 200 nM; construct: GST-full length. In outline: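 Each ungapped eight-base word and its reverse complement, pooled, received an E-score from the Universal PBM Analysis Suite. Underlying scans, normalised with masliner, recorded fluorescent anti-GST bound to GST-tagged yeast transcription factors. These were applied at about 100-200 nM to universal all-10-mer Agilent arrays double-stranded by primer extension.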
On to GCAACGAA, for which the “PBM E-score” value is 0.314.

As for CGTACATC, the “PBM E-score” value is 0.352.

With AGTTCCAG, the “PBM E-score” value stood at -0.188.

Regarding ACCGTTTA, the “PBM E-score” value came out at 0.458.

For GTCGAGTA, the “PBM E-score” value is 0.0357.

With CCCTTCGG, the “PBM E-score” value was -0.0969.

CCCTTATC: the “PBM E-score” value was -0.205.

Consider GCGTACTA, for which the “PBM E-score” value was 0.0874.

With ACTCGTGC, the “PBM E-score” value is 0.0738.

On to CTCTACGA, for which the “PBM E-score” value amounted to 0.409.

With CAAACGAA, the “PBM E-score” value was found to be 0.467.

Regarding ACCGTACT, the “PBM E-score” value turned out to be 0.214.

For TTCGACAA, the “PBM E-score” value amounted to 0.0423.

As for GTCCGAGA, the “PBM E-score” value is 0.205.

With AAACGCTG, the “PBM E-score” value came to 0.244.

As for ACCGGCCC, the “PBM E-score” value is 0.0253.

In the case of ACAAACGC, the “PBM E-score” value is 0.225.

Regarding CCTCGTGA, the “PBM E-score” value amounted to 0.168.

As for TCAAACAA, the “PBM E-score” value was -0.0805.

As for CTATGGAG, the “PBM E-score” value is -0.173.

With ACTATCAC, the “PBM E-score” value was determined as 0.0913.

Take ATTGAACA: the “PBM E-score” value was found to be -0.0652.

For the sequence AAATCGTA, the “PBM E-score” value is 0.383.

On to CGGCCGTC, for which the “PBM E-score” value came to -0.0655.

As for CACAGTGA, the “PBM E-score” value stood at -0.0917.

As to CCTGGCAA, the “PBM E-score” value was -0.125.

For the sequence GCTCCTAC, the “PBM E-score” value is 0.0461.

With TAGAAACA, the “PBM E-score” value was 0.0409.

On to AGATGAAT, for which the “PBM E-score” value amounted to -0.206.

In the case of CCCATACA, the “PBM E-score” value is -0.22.

With CCTAGTGA, the “PBM E-score” value was -0.174.

Regarding AATGAGCT, the “PBM E-score” value was -0.163.

Take AGGTACGA: the “PBM E-score” value stood at 0.47.

Regarding AAACGATG, the “PBM E-score” value is 0.458.

Take TACGACTA: the “PBM E-score” value was 0.437.

In the case of ATACGCAA, the “PBM E-score” value turned out to be 0.37.

For the sequence AATATACT, the “PBM E-score” value was -0.0413.

Turning to AAACGGGG, the “PBM E-score” value worked out at 0.398.

As to CTAGGGAA, the “PBM E-score” value is -0.179.

As for CACTTCAA, the “PBM E-score” value was -0.0335.

In the case of ATACGAGC, the “PBM E-score” value was found to be 0.489.

CCAAGGAC: the “PBM E-score” value amounted to -0.247.

ATCTCGTG: the “PBM E-score” value was found to be 0.124.

In the case of ACTCGTCA, the “PBM E-score” value came out at -0.0246.

Consider CCGGGGAA, for which the “PBM E-score” value was -0.23.

Regarding AAAGAGGT, the “PBM E-score” value is -0.182.

Take TGTAAAAA: the “PBM E-score” value was -0.0321.

As to CGCCTTGC, the “PBM E-score” value amounted to -0.288.

For the sequence CGCCTTAC, the “PBM E-score” value is 0.155.

Regarding GCGAACCA, the “PBM E-score” value came to 0.164.

In the case of ATCGATCC, the “PBM E-score” value was -0.00332.

On to AACGTTCC, for which the “PBM E-score” value was 0.152.

Regarding CCTATGAG, the “PBM E-score” value is -0.28.

For the sequence CCCGTTTC, the “PBM E-score” value is 0.197.

For AACGAGTA, the “PBM E-score” value turned out to be 0.437.

Regarding CGCCACCC, the “PBM E-score” value came out at -0.0595.

As to GACGAAGA, the “PBM E-score” value is -0.0247.

As to CGTCGGGC, the “PBM E-score” value worked out at -0.231.

In the case of AGGGAACG, the “PBM E-score” value was 0.39.

On to ATGTCCTA, for which the “PBM E-score” value was determined as 0.0227.

CATGGGGC: the “PBM E-score” value was -0.34.

ATACGAAT: the “PBM E-score” value came out at 0.459.

As for CGGGTATC, the “PBM E-score” value amounted to 0.135.

Consider AGGGTCCC, for which the “PBM E-score” value is -0.229.

Regarding TCGCAAAA, the “PBM E-score” value is 0.216.

With GCACGAGA, the “PBM E-score” value came to 0.0181.

For the sequence CATGTACA, the “PBM E-score” value is -0.00834.

Take CGTTCCCA: the “PBM E-score” value amounted to 0.373.

For ACCGAGTA, the “PBM E-score” value is 0.25.

On to CCTAGTGC, for which the “PBM E-score” value is -0.199.

With GCGAGGCA, the “PBM E-score” value is 0.195.

On to ATGTTTAA, for which the “PBM E-score” value is 0.067.

AATTCGTA: the “PBM E-score” value was found to be 0.433.

Take CAGTACAA: the “PBM E-score” value was -0.0317.

Turning to ATTTTCCG, the “PBM E-score” value was 0.139.

AACGGAAA: the “PBM E-score” value came out at 0.216.

As for TATCGTCA, the “PBM E-score” value was 0.0773.

As to CGTCGTAC, the “PBM E-score” value was 0.474.

CAGCCTCA: the “PBM E-score” value stood at -0.0411.

As to CCGTACGC, the “PBM E-score” value is 0.308.

As to CACGTTCA, the “PBM E-score” value came to 0.092.

As for AGTAACCA, the “PBM E-score” value is -0.164.

Turning to AGTTGCGA, the “PBM E-score” value was 0.0264.

For ACCGCTAC, the “PBM E-score” value was 0.14.

Consider GGCGTCCA, for which the “PBM E-score” value stood at -0.398.

Turning to ATTCGAAC, the “PBM E-score” value is 0.119.

In the case of GAAACGGC, the “PBM E-score” value was 0.187.

In the case of CCTGTAAA, the “PBM E-score” value was -0.0269.

With GTATCGGA, the “PBM E-score” value was 0.229.

As for TAATGCTA, the “PBM E-score” value turned out to be -0.11.

As for CACACGAG, the “PBM E-score” value was 0.155.

For the sequence ACTAACCT, the “PBM E-score” value was found to be 0.042.

Regarding CGCCCTAG, the “PBM E-score” value was -0.158.

As to AGAAGAAG, the “PBM E-score” value turned out to be -0.0336.

Turning to GGATGGCA, the “PBM E-score” value worked out at 0.0444.

For TATTCACA, the “PBM E-score” value was 0.101.

With ACTATGAA, the “PBM E-score” value came to -0.0506.

For the sequence GTGAACGA, the “PBM E-score” value was determined as 0.453.

In the case of ATCAGACG, the “PBM E-score” value turned out to be 0.0965.

In the case of CCGGAACG, the “PBM E-score” value was found to be 0.376.

As to CGTCGTTC, the “PBM E-score” value turned out to be 0.464.

For the sequence CGATCGTC, the “PBM E-score” value is 0.128.

For CGGAAGAG, the “PBM E-score” value was -0.146.

In the case of CACAAGGC, the “PBM E-score” value was -0.308.

On to GCTACGAC, for which the “PBM E-score” value amounted to 0.379.

As to ATACGAAC, the “PBM E-score” value was determined as 0.472.

In the case of ACGAGTAC, the “PBM E-score” value was 0.419.

GGAAACAA: the “PBM E-score” value was -0.0508.

In the case of AGGTGAAT, the “PBM E-score” value worked out at -0.0674.

Consider TAATTACA, for which the “PBM E-score” value was -0.0323.

With CGTACAAA, the “PBM E-score” value stood at 0.421.

For GACTCGAA, the “PBM E-score” value turned out to be -0.194.

The values are drawn from the supplement of paper PMC3334620.
